Assay results taken from PubChem BioAssay (EPA / NIEHS).
Activity calls are given as the source filed them. Rule for the calls: active = hit-call score of the fitted dose curve at least 0.9, where 1 is the maximum; inactive = score below 0.9.

Tests used:
[1] = ATG_CRE_CIS: Attagene CIS-FACTORIAL HepG2 Assay for human cAMP Responsive Element (CRE) binding protein 3 (AID 2282926); settings: HepG2 CRE cis-reporter, Attagene multiplexed mRNA; actives raise or lower the signal
In short: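 Endogenous transcription factor activity read via CRE-regulated reporter transcripts in transfected HepG2 cells. After 24 h exposure, RNA was reverse-transcribed, amplified, fluorescently labelled and sized by capillary electrophoresis; gain or loss fitted against DMSO.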

[2] = biological target: CCAAT/enhancer-binding protein beta (Homo sapiens) (UniProt P17676); test: ATG_C_EBP_CIS: Attagene CIS-FACTORIAL HepG2 Assay for human CCAAT/Enhancer Binding Protein (C/EBP) beta (AID 2282927); settings: HepG2 Attagene cis-factorial transcription factor reporter; actives raise or lower the signal
In short: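 HepG2, transient MRTU transfection, 24 h treatment. RT-PCR plus CE fluorescence; DMSO negative control, bidirectional fit.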

[3] = ATG_CMV_CIS: Attagene CIS-FACTORIAL HepG2 Assay for human CMV (Internal Marker) (AID 2282928); settings: HepG2 CMV promoter reporter, transcription factor profiling; actives raise or lower the signal;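 note: endpoint acts as a background internal control marker rather than a target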
In short: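 Readout: fluorescent reporter cDNA fragments separated by capillary electrophoresis after RT-PCR and HpaI cut. Cells: HepG2 carrying transfected cis-promoter reporter constructs, dosed 24 h. Endpoint serves as background internal-marker control, fit bidirectionally versus DMSO.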

[4] = ATG_DR4_LXR_CIS: Attagene CIS-FACTORIAL HepG2 Assay for human Liver X Receptor (LXR), DR4 submotif (AID 2282929); settings: HepG2 Attagene DR4 cis-reporter, mRNA transcription; actives raise or lower the signal
In short: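 Endogenous factor activity at a DR4 cis-element is read as reporter mRNA in transiently transfected HepG2 cells. Exposure lasts 24 h; transcripts are amplified, fluorescently labelled and sized by capillary electrophoresis, with DMSO as baseline.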

[5] = ATG_AP_2_CIS: Attagene CIS-FACTORIAL HepG2 Assay for human Activator Protein 2 (AP-2) (AID 2282932); settings: HepG2 AP-2 cis-reporter, Attagene transcription factor profiling; actives raise or lower the signal
In short: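 Liver-derived HepG2 line, cis-reporter system measuring endogenous factors; 24 h dosing; reporter mRNA detected by fluorescent RT-PCR and capillary electrophoresis.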

[6] = ATG_E_Box_CIS: Attagene CIS-FACTORIAL HepG2 Assay for human Enhancer Box (E-box) (AID 2282936); settings: HepG2 E-box cis-reporter transcription, actives raise or lower the signal
In short: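 In this cell-based setup, HepG2 cells bearing transfected promoter-driven reporter units were exposed to chemicals for 24 h; reporter transcripts were amplified, 6-FAM-labelled, cut with HpaI and sized by capillary electrophoresis.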

[7] = ATG_EGR_CIS: Attagene CIS-FACTORIAL HepG2 Assay for human Early Growth Response 1 (EGR1) (AID 2282938); settings: HepG2 Attagene CIS-FACTORIAL EGR reporter mRNA; actives raise or lower the signal
In short: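 HepG2, transient MRTU transfection (cis promoters), 24 h compound. RNA → RT (oligo-dT) → PCR → 6-FAM labelling → HpaI cut → CE fluorescence. Bidirectional fit, DMSO baseline.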

[8] = ATG_M_19_CIS: Attagene CIS-FACTORIAL HepG2 Assay for M19 Transcription Factor (Internal Marker) (AID 2282939); settings: HepG2 Attagene CIS-FACTORIAL M19 internal marker reporter; actives raise or lower the signal
In short: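 Signals come from fluorescence of labelled reporter-specific PCR fragments resolved by capillary electrophoresis, following 24 h treatment of HepG2 cells transfected with cis-promoter reporter units; activity was fitted in both directions relative to DMSO.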

[9] = ATG_Ets_CIS: Attagene CIS-FACTORIAL HepG2 Assay for human Erythroblast Transformation Specific (ETS) (AID 2282941); settings: HepG2 ETS cis-reporter transcription, actives raise or lower the signal
In short: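 RT-PCR/capillary electrophoresis fluorescence read-out of reporter mRNA; HepG2 transient multi-reporter transfection; 24 h compound exposure; gain or loss of signal fitted bidirectionally relative to DMSO.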

[10] = biological target: Hepatocyte nuclear factor 3-beta (Homo sapiens) (UniProt Q9Y261); test: ATG_FoxA2_CIS: Attagene CIS-FACTORIAL HepG2 Assay for human Forkhead box A2 (FOXA2) (AID 2282942); settings: HepG2 cis-reporter transcription factor activity, 24 h; actives raise or lower the signal
In short: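 Cells: HepG2, transient multiplex reporter transfection. Exposure 24 h. Detection: reporter-specific RT-PCR, fluorescent labelling, restriction digest, capillary electrophoresis. Analysis: bidirectional curve fit, DMSO as negative control.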

[11] = ATG_FoxO_CIS: Attagene CIS-FACTORIAL HepG2 Assay for human Forkhead box O (FoxO) (AID 2282943); settings: HepG2 Attagene cis-reporter, FoxO element, mRNA; actives raise or lower the signal
In short: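 Transfected HepG2 reporter cells exposed to test chemical for 24 h; reporter RNA measured by reverse transcription, PCR and fluorescent capillary electrophoresis; curves fitted for increases and decreases against DMSO.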

[12] = ATG_GATA_CIS: Attagene CIS-FACTORIAL HepG2 Assay for human GATA Binding Protein (AID 2282944); settings: HepG2 GATA cis-element reporter, Attagene multiplex mRNA; actives raise or lower the signal
In short: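 After transfecting HepG2 cells with multiple cis-regulated reporter units, chemicals are dosed for 24 h; isolated RNA undergoes RT-PCR and fluorescent labeling before capillary electrophoresis, with activity expressed against DMSO.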

[13] = ATG_M_32_CIS: Attagene CIS-FACTORIAL HepG2 Assay for M32 Transcription Factor (Internal Marker) (AID 2282949); settings: HepG2 Attagene cis-factorial M32 reporter, mRNA; actives raise or lower the signal;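 note: background control marker of the multiplexed CIS panel rather than a real target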
In short: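 HepG2 transfectants (cis-regulated reporter transcription units) dosed 24 h. Reporter mRNA by RT-PCR plus CE, analysed as gain or loss relative to DMSO.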

[14] = ATG_M_06_CIS: Attagene CIS-FACTORIAL HepG2 Assay for M06 Transcription Factor (Internal Marker) (AID 2282950); settings: HepG2 Attagene CIS-FACTORIAL M06 internal marker reporter; actives raise or lower the signal
In short: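 HepG2 liver cells, 24 h exposure. Reporter transcripts from transfected cis-element constructs quantified by RT-PCR/capillary electrophoresis fluorescence. Bidirectional curve fit against DMSO.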

[15] = ATG_PXRE_CIS: Attagene CIS-FACTORIAL HepG2 Assay for human Pregnane X Receptor Element (PXRE) (AID 2282957); settings: HepG2 Attagene CIS-FACTORIAL PXRE reporter, mRNA; actives raise or lower the signal
In short: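 Reporter transcripts under endogenous PXR-responsive cis-regulation quantified from total RNA of transfected HepG2 cells 24 h post-dosing, via RT-PCR with fluorescent primer extension and capillary electrophoresis. Gain or loss of signal fitted against DMSO baseline.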

[16] = ATG_Sox_CIS: Attagene CIS-FACTORIAL HepG2 Assay for human SRY-box transcription factor (SOX) (AID 2282960); settings: HepG2 Attagene cis-factorial SOX reporter, mRNA; actives raise or lower the signal
In short: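 Cells were transfected with reporter constructs under cis-regulatory promoters, then exposed to chemicals for 24 h. Reporter transcripts were quantified by fluorescence after RT-PCR and capillary electrophoresis; activity was fitted in both directions against DMSO.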

[17] = biological target: Transcription factor Sp1 (Homo sapiens) (UniProt P08047); test: ATG_Sp1_CIS: Attagene CIS-FACTORIAL HepG2 Assay for human Specificity Protein 1 (Sp1) (AID 2282961); settings: HepG2 Sp1 cis-reporter transcription, actives raise or lower the signal
In short: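 Measures mRNA induction of an Sp1-linked reporter in HepG2 cells 24 h post-dosing. Multiplexed reporters read by RT-PCR and capillary electrophoresis; DMSO serves as negative control and baseline.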

[18] = ATG_SREBP_CIS: Attagene CIS-FACTORIAL HepG2 Assay for human Sterol Regulatory Element Binding (SREBP) (AID 2282962); settings: HepG2 Attagene cis-factorial SREBP reporter, mRNA; actives raise or lower the signal
In short: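 Readout: fluorescent reporter-transcript peaks resolved by capillary electrophoresis after RT-PCR. Cells were human HepG2 carrying transfected cis-promoter reporter constructs, dosed for 24 h. Gain or loss of signal was fitted against DMSO controls.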

[19] = biological target: Signal transducer and activator of transcription 3 (Homo sapiens) (UniProt P40763); test: ATG_STAT3_CIS: Attagene CIS-FACTORIAL HepG2 Assay for human Signal Transducer and Activator of Transcription 3 (STAT3) (AID 2282963); settings: HepG2, Attagene cis-factorial STAT3 reporter transcription; actives raise or lower the signal
In short: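 Fluorescence intensity of 6-FAM-labelled reporter fragments, separated by capillary electrophoresis after RT-PCR, gave the signal. Cells were HepG2 transfected with cis-element reporter units and treated 24 h; fitting was bidirectional relative to DMSO.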

[20] = ATG_TA_CIS: Attagene CIS-FACTORIAL HepG2 Assay for human TA Basal Promoter (AID 2282964); settings: HepG2 Attagene CIS-factorial TA basal promoter reporter; actives raise or lower the signal
In short: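 Fluorescence from labelled RT-PCR reporter fragments, separated by capillary electrophoresis, gives the signal. Cells: HepG2 transiently carrying multiple reporter units, 24 h chemical dosing. Gain or loss relative to DMSO.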

Chain of Transcription factor Sp1 (Homo sapiens) (P08047 whole entry, looked up): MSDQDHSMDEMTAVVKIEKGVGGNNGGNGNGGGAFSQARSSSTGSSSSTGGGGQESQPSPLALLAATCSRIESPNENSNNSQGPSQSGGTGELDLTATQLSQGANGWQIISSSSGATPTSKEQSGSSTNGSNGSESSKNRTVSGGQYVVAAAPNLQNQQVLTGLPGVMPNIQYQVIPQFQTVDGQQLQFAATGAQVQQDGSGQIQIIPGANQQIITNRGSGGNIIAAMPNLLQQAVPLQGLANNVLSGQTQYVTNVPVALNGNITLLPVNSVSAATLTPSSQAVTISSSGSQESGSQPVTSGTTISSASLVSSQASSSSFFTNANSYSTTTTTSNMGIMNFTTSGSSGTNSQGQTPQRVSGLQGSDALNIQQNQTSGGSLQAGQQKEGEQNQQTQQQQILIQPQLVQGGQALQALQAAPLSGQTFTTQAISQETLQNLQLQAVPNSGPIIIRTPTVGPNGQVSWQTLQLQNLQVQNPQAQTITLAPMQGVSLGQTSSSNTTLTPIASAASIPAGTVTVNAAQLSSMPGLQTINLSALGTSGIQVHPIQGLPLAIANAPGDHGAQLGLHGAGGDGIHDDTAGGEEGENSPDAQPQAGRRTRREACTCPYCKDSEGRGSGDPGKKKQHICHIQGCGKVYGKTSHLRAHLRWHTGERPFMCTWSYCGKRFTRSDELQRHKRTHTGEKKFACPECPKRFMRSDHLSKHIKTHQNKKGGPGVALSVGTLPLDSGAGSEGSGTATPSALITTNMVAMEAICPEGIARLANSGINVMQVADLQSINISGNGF
Chain of Hepatocyte nuclear factor 3-beta (Homo sapiens) (Q9Y261 whole entry, looked up): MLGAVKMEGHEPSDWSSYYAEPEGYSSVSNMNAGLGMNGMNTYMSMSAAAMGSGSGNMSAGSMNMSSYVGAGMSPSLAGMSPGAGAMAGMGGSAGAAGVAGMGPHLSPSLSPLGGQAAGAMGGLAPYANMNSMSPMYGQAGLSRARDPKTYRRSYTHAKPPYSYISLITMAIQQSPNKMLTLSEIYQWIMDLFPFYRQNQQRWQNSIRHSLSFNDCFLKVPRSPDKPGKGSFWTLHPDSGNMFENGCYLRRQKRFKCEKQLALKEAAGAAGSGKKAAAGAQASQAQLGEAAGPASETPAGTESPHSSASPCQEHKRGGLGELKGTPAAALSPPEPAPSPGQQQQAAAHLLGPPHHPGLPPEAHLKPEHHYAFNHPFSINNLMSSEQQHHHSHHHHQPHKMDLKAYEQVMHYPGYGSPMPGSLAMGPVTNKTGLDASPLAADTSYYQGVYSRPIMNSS
Chain of Signal transducer and activator of transcription 3 (Homo sapiens) (P40763 whole entry, looked up, the tested form may be a part): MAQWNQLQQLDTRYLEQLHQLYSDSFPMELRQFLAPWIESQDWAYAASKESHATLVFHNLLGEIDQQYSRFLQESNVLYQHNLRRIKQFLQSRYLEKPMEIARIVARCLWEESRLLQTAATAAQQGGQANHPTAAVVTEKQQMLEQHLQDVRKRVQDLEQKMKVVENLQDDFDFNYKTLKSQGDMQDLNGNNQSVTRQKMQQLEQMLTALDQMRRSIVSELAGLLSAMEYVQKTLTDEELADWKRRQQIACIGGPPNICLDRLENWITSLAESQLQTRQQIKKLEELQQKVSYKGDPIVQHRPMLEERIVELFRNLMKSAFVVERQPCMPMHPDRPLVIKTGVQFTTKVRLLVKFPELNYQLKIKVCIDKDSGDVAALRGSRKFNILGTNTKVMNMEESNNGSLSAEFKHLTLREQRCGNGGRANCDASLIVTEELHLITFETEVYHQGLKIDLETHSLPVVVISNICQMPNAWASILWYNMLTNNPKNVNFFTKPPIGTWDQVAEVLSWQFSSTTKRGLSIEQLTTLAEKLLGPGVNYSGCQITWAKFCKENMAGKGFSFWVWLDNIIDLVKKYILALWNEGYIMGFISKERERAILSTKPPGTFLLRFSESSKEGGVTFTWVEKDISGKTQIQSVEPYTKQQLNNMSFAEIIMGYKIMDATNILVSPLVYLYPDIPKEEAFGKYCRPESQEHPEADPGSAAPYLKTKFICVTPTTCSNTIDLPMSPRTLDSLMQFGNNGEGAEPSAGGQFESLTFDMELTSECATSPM
Chain of CCAAT/enhancer-binding protein beta (Homo sapiens) (P17676 whole entry, looked up): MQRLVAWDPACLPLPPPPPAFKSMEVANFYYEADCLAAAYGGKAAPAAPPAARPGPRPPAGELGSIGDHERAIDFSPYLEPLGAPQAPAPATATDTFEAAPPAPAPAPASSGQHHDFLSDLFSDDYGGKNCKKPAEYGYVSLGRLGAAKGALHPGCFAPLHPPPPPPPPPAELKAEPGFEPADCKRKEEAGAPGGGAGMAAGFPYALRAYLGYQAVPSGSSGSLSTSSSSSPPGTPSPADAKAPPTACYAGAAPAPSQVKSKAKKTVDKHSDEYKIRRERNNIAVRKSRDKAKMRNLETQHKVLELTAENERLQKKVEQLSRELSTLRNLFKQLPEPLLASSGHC

Structure (SMILES): CCCOC(=O)c1ccccc1C(=O)OCCC
- outcome [1]: inactive
- outcome [2]: inactive
- outcome [3]: inactive
- outcome [4]: inactive
- outcome [5]: inactive
- outcome [6]: inactive
- outcome [7]: inactive
- outcome [8]: inactive
- outcome [9]: inactive
- outcome [10]: inactive
- outcome [11]: inactive
- outcome [12]: inactive
- outcome [13]: inactive
- outcome [14]: inactive
- AC50 [15]: 28.9 µM (active)
- outcome [16]: inactive
- outcome [17]: inactive
- outcome [18]: inactive
- outcome [19]: inactive
- outcome [20]: inactive

Structure (SMILES): CC(C)COP(=O)(OCC(C)C)OCC(C)C
- outcome [1]: inactive
- outcome [2]: inactive
- outcome [3]: inactive
- AC50 [4]: 57.9 µM (active)
- outcome [5]: inactive
- outcome [6]: inactive
- outcome [7]: inactive
- outcome [8]: inactive
- outcome [9]: inactive
- outcome [10]: inactive
- outcome [11]: inactive
- outcome [12]: inactive
- outcome [13]: inactive
- outcome [14]: inactive
- AC50 [15]: 2.21 µM (active)
- outcome [16]: inactive
- outcome [17]: inactive
- outcome [18]: inactive
- outcome [19]: inactive
- outcome [20]: inactive

Structure (SMILES): C=CC(=O)OCC(CC)CCCC (stereo not given)
- outcome [1]: inactive
- outcome [2]: inactive
- outcome [3]: inactive
- AC50 [4]: 147 µM (active)
- outcome [5]: inactive
- outcome [6]: inactive
- outcome [7]: inactive
- outcome [8]: inactive
- outcome [9]: inactive
- outcome [10]: inactive
- outcome [11]: inactive
- outcome [12]: inactive
- outcome [13]: inactive
- outcome [14]: inactive
- outcome [15]: inactive
- outcome [16]: inactive
- outcome [17]: inactive
- outcome [18]: inactive
- outcome [19]: inactive
- outcome [20]: inactive

Structure (SMILES): C[C@]12CCC(=O)C(O)=C1CC[C@@H]1[C@@H]2CC[C@]2(C)C(=O)CC[C@@H]12
- outcome [1]: inactive
- outcome [2]: inactive
- outcome [3]: inactive
- outcome [4]: inactive
- outcome [5]: inactive
- outcome [6]: inactive
- outcome [7]: inactive
- outcome [8]: inactive
- outcome [9]: inactive
- outcome [10]: inactive
- outcome [11]: inactive
- outcome [12]: inactive
- outcome [13]: inactive
- outcome [14]: inactive
- AC50 [15]: 11.2 µM (active)
- outcome [16]: inactive
- outcome [17]: inactive
- AC50 [18]: 27.6 µM (active)
- outcome [19]: inactive
- outcome [20]: inactive

Structure (SMILES): CC(C)(c1cc(Cl)c(O)c(Cl)c1)c1cc(Cl)c(O)c(Cl)c1
- outcome [1]: inactive
- outcome [2]: inactive
- AC50 [3]: 8 µM (active)
- AC50 [4]: 33.4 µM (active)
- outcome [5]: inactive
- outcome [6]: inactive
- AC50 [7]: 52.8 µM (active)
- outcome [8]: inactive
- outcome [9]: inactive
- outcome [10]: inactive
- outcome [11]: inactive
- outcome [12]: inactive
- outcome [13]: inactive
- outcome [14]: inactive
- outcome [15]: inactive
- outcome [16]: inactive
- outcome [17]: inactive
- outcome [18]: inactive
- outcome [19]: inactive
- outcome [20]: inactive

Structure (SMILES): COc1ccc(CO)cc1
- outcome [1]: inactive
- outcome [2]: inactive
- outcome [3]: inactive
- outcome [4]: inactive
- outcome [5]: inactive
- outcome [6]: inactive
- outcome [7]: inactive
- outcome [8]: inactive
- outcome [9]: inactive
- outcome [10]: inactive
- outcome [11]: inactive
- outcome [12]: inactive
- outcome [13]: inactive
- outcome [14]: inactive
- outcome [15]: inactive
- outcome [16]: inactive
- outcome [17]: inactive
- outcome [18]: inactive
- outcome [19]: inactive
- outcome [20]: inactive

Structure (SMILES): [Cl-].[Cl-].[Cl-].[Yb+3]
- outcome [1]: inactive
- outcome [2]: inactive
- outcome [3]: inactive
- outcome [4]: inactive
- outcome [5]: inactive
- outcome [6]: inactive
- outcome [7]: inactive
- outcome [8]: inactive
- outcome [9]: inactive
- outcome [10]: inactive
- outcome [11]: inactive
- outcome [12]: inactive
- outcome [13]: inactive
- outcome [14]: inactive
- outcome [15]: inactive
- outcome [16]: inactive
- outcome [17]: inactive
- outcome [18]: inactive
- outcome [19]: inactive
- outcome [20]: inactive
